Measured values from PubChem BioAssay.
Activity calls are given as the source filed them. Rule as the data show it: active = inhibition above about 31%; inactive = the rest.

Assay: MRP1 drug-resistance reversers in H69AR cells – cell-based, doxorubicin co-treatment, pilot screen (AID 601)
Details: H69AR cells, CellTiter-Glo, 72 h; compound alone cytotoxicity; at 10 µM
Work on `CCCCn1cnc2c(cnn2-c2ccc(Cl)cc2)c1=O` yielded a viability of 86.1%.
`Cc1ccc(N2CCN(C(=O)c3ccccc3Br)CC2)c(C)c1` showed a viability of 89.2%.
`COc1cccc(CN2CCN(C(=O)c3ccco3)CC2)c1OC` gave a viability of 103%.
In the case of `CCOC(=O)c1nnn(CC(=O)Nc2cccc(OC)c2)c1C(=O)OCC`, the viability is reported as 83.7%.
`O=C(CCN1C(=O)c2ccccc2C1=O)OCN1C(=O)c2ccccc2C1=O` showed a viability of 91.8%.
Work on `COc1ccccc1CC1(C)NC(=O)N(CC(=O)Nc2cc(C)on2)C1=O` (stereo not given) yielded a viability of 92.7%.
For `c1ccc(CNc2c3c(nc4ncnn24)CCCC3)nc1`, the viability was 85.2%.
`Cc1cc(C(=O)OCCO)c(C#N)c(N)n1` gave a viability of 92.1%.
In the case of `CN(c1ccccc1)S(=O)(=O)c1ccc(C(=O)OCC(=O)N2CCOCC2)cc1`, the viability is reported as 111%.
Compound `CCC1C(=O)n2nc(-c3ccccc3)cc2N=C1C` (stereo not given) has a viability of 99%.
`NC(=O)c1c(NC(=O)CSc2nnc(-c3ccco3)n2-c2ccccc2)sc2c1CCC2` showed a viability of 28.9%.
Work on `CCN(Cc1cc2ccccc2[nH]c1=O)S(=O)(=O)c1ccccc1` yielded a viability of 87.1%.
In the case of `CCOC(=O)C1CCCN(Cc2nc(N)nc(Nc3ccc(C)cc3)n2)C1` (stereo not given), the viability is reported as 87.4%.
With `COc1cccc(NC(=O)CSc2nnc(-c3cccs3)n2C)c1` the viability was 97.5%.
With `O=C(Nc1cccc(C(=O)N2CCOCC2)c1)c1cccnc1` the viability was 91.2%.
Work on `C=CCn1c(=O)[nH]c2cc(C(=O)N3CCN(c4cc(C)ccc4C)CC3)ccc2c1=O` yielded a viability of 41.3%.
For `COc1ccc(C2/C(=C(/O)c3cnn(-c4ccccc4)c3C)C(=O)C(=O)N2CCN(C)C)cc1OC` (stereo not given), the viability was 101%.
Work on `COCCN(C(=O)Cn1nnc2ccccc21)C(C(=O)NC1CCCC1)c1cc(OC)ccc1OC` (stereo not given) yielded a viability of 93.9%.
`O=C(OCC(=O)N1CCc2ccccc21)C1=COCCO1` gave a viability of 86.1%.
In the case of `O=C(CCn1c(=O)sc2ccccc21)NC1=NCCS1`, the viability is reported as 91.6%.
Work on `CC(C)COC(=O)C1[C@H]2C(=O)N(Cc3cccs3)C[C@]23C=C[C@H]1O3` (stereo not given in full) yielded a viability of 91.1%.
`O=C(Cn1nnc(-c2cccc(C(F)(F)F)c2)n1)NC(=O)NCc1ccco1` showed a viability of 74.1%.
`Cn1c(=O)c(C(=O)Nc2cccnc2)c(O)c2ccccc21` gave a viability of 88.4%.
For `O=S(=O)(c1cccc(-c2nnco2)c1)N1CCCC1`, the viability was 95.4%.
With `CCOc1ccc2c(c1)sc1nc(C(=O)OC)cc(=O)n12` the viability was 84.8%.
In the case of `O=C(c1cccn2c(=O)c3cc(Cl)ccc3nc12)N1CCOCC1`, the viability is reported as 116%.
With `CC1(C)CNC(=O)CC(C)(C)N1O` the viability was 95.6%.
`O=C(CSc1nnnn1C1CCCC1)Nc1cccc(NC(=O)c2ccco2)c1` showed a viability of 110%.
In the case of `Cc1onc(-c2ccccc2)c1C(=O)Nc1ccnn1C1CCCCC1`, the viability is reported as 90.6%.
Work on `O=C1C(c2ccncc2)=C(O)c2ccccc21` yielded a viability of 82.2%.
`CC(NC(=O)Cc1cccs1)c1ccc2c(c1)OCO2` (stereo not given) showed a viability of 99.9%.
For `O=C(c1cnn2c(C(F)F)cc(C3CC3)nc12)N1CCOCC1`, the viability was 113%.
Compound `COc1ccc(-c2cc(C(F)F)n3ncc(C(=O)NCC4CCCO4)c3n2)cc1` (stereo not given) has a viability of 73.6%.
In the case of `Cn1c(SCC(=O)Nc2ccc3c(c2)oc2ccccc23)nnc1-c1ccccc1`, the viability is reported as 69.4%.
In the case of `COC(=O)Nc1ccc(S(=O)(=O)N(C)CC(F)(F)C(F)F)cc1`, the viability is reported as 93.1%.
Work on `Cc1cccc(C2CC(c3ccc(Br)cc3)Nc3nc(N)nn32)c1` (stereo not given) yielded a viability of 87.6%.
Compound `Cc1cnc(C(=O)OCC(=O)Nc2ccc(Cl)cc2Cl)cn1` has a viability of 103%.
With `CCOC(=O)C1CCN(C(=O)c2ccc(OC)cc2OC)CC1` the viability was 106%.
With `CN(Cc1ccccc1)Cc1c[nH]c2ccccc12` the viability was 89.8%.
For `CCN(C(=O)COC(=O)c1cc(C)n(-c2ccc(F)cc2)c1C)C1CCS(=O)(=O)C1` (stereo not given), the viability was 103%.

Assay: yeast transport mutant growth inhibition pilot in 384-well plates, post-Golgi transport modulator project (AID 636)
Details: absorbance 615 nm, about 18 h, stronger effect = higher value
With `CCCCn1cnc2c(cnn2-c2ccc(Cl)cc2)c1=O` the inhibition was -3.55% (inactive).
In the case of `Cc1ccc(N2CCN(C(=O)c3ccccc3Br)CC2)c(C)c1`, the inhibition is reported as -5.6% (inactive).
In the case of `COc1cccc(CN2CCN(C(=O)c3ccco3)CC2)c1OC`, the inhibition is reported as -5.14% (inactive).
In the case of `CCOC(=O)c1nnn(CC(=O)Nc2cccc(OC)c2)c1C(=O)OCC`, the inhibition is reported as -4.53% (inactive).
In the case of `O=C(CCN1C(=O)c2ccccc2C1=O)OCN1C(=O)c2ccccc2C1=O`, the inhibition is reported as 6.8% (inactive).
In the case of `COc1ccccc1CC1(C)NC(=O)N(CC(=O)Nc2cc(C)on2)C1=O` (stereo not given), the inhibition is reported as -5.81% (inactive).
In the case of `c1ccc(CNc2c3c(nc4ncnn24)CCCC3)nc1`, the inhibition is reported as -5.34% (inactive).
In the case of `Cc1cc(C(=O)OCCO)c(C#N)c(N)n1`, the inhibition is reported as -3.87% (inactive).
In the case of `CN(c1ccccc1)S(=O)(=O)c1ccc(C(=O)OCC(=O)N2CCOCC2)cc1`, the inhibition is reported as -5.41% (inactive).
With `CCC1C(=O)n2nc(-c3ccccc3)cc2N=C1C` (stereo not given) the inhibition was -0.39% (inactive).
For `NC(=O)c1c(NC(=O)CSc2nnc(-c3ccco3)n2-c2ccccc2)sc2c1CCC2`, the inhibition was -4% (inactive).
In the case of `CCN(Cc1cc2ccccc2[nH]c1=O)S(=O)(=O)c1ccccc1`, the inhibition is reported as -4.59% (inactive).
In the case of `CCOC(=O)C1CCCN(Cc2nc(N)nc(Nc3ccc(C)cc3)n2)C1` (stereo not given), the inhibition is reported as 0% (inactive).
For `COc1cccc(NC(=O)CSc2nnc(-c3cccs3)n2C)c1`, the inhibition was -6.08% (inactive).
In the case of `O=C(Nc1cccc(C(=O)N2CCOCC2)c1)c1cccnc1`, the inhibition is reported as -6.18% (inactive).
In the case of `C=CCn1c(=O)[nH]c2cc(C(=O)N3CCN(c4cc(C)ccc4C)CC3)ccc2c1=O`, the inhibition is reported as -6.76% (inactive).
With `COc1ccc(C2/C(=C(/O)c3cnn(-c4ccccc4)c3C)C(=O)C(=O)N2CCN(C)C)cc1OC` (stereo not given) the inhibition was -1.62% (inactive).
For `COCCN(C(=O)Cn1nnc2ccccc21)C(C(=O)NC1CCCC1)c1cc(OC)ccc1OC` (stereo not given), the inhibition was -0.8% (inactive).
With `O=C(OCC(=O)N1CCc2ccccc21)C1=COCCO1` the inhibition was -4.94% (inactive).
For `O=C(CCn1c(=O)sc2ccccc21)NC1=NCCS1`, the inhibition was -1.87% (inactive).
For `CC(C)COC(=O)C1[C@H]2C(=O)N(Cc3cccs3)C[C@]23C=C[C@H]1O3` (stereo not given in full), the inhibition was -4.29% (inactive).
With `O=C(Cn1nnc(-c2cccc(C(F)(F)F)c2)n1)NC(=O)NCc1ccco1` the inhibition was -1.05% (inactive).
In the case of `Cn1c(=O)c(C(=O)Nc2cccnc2)c(O)c2ccccc21`, the inhibition is reported as -3.65% (inactive).
In the case of `O=S(=O)(c1cccc(-c2nnco2)c1)N1CCCC1`, the inhibition is reported as -3.33% (inactive).
In the case of `CCOc1ccc2c(c1)sc1nc(C(=O)OC)cc(=O)n12`, the inhibition is reported as -6.49% (inactive).
With `O=C(c1cccn2c(=O)c3cc(Cl)ccc3nc12)N1CCOCC1` the inhibition was -3.2% (inactive).
With `CC1(C)CNC(=O)CC(C)(C)N1O` the inhibition was -1.43% (inactive).
In the case of `O=C(CSc1nnnn1C1CCCC1)Nc1cccc(NC(=O)c2ccco2)c1`, the inhibition is reported as -0.39% (inactive).
With `Cc1onc(-c2ccccc2)c1C(=O)Nc1ccnn1C1CCCCC1` the inhibition was -5.6% (inactive).
With `O=C1C(c2ccncc2)=C(O)c2ccccc21` the inhibition was -1.05% (inactive).
For `CC(NC(=O)Cc1cccs1)c1ccc2c(c1)OCO2` (stereo not given), the inhibition was -4.67% (inactive).
With `O=C(c1cnn2c(C(F)F)cc(C3CC3)nc12)N1CCOCC1` the inhibition was -3.29% (inactive).
For `COc1ccc(-c2cc(C(F)F)n3ncc(C(=O)NCC4CCCO4)c3n2)cc1` (stereo not given), the inhibition was -0.79% (inactive).
For `Cn1c(SCC(=O)Nc2ccc3c(c2)oc2ccccc23)nnc1-c1ccccc1`, the inhibition was -5.73% (inactive).
With `COC(=O)Nc1ccc(S(=O)(=O)N(C)CC(F)(F)C(F)F)cc1` the inhibition was -6.05% (inactive).
With `Cc1cccc(C2CC(c3ccc(Br)cc3)Nc3nc(N)nn32)c1` (stereo not given) the inhibition was -4.4% (inactive).
With `Cc1cnc(C(=O)OCC(=O)Nc2ccc(Cl)cc2Cl)cn1` the inhibition was -8.49% (inactive).
For `CCOC(=O)C1CCN(C(=O)c2ccc(OC)cc2OC)CC1`, the inhibition was -6.13% (inactive).
In the case of `CN(Cc1ccccc1)Cc1c[nH]c2ccccc12`, the inhibition is reported as -4.61% (inactive).
For `CCN(C(=O)COC(=O)c1cc(C)n(-c2ccc(F)cc2)c1C)C1CCS(=O)(=O)C1` (stereo not given), the inhibition was -3.47% (inactive).
